Bioassay records from PubChem.
Autofluor counter = flagged as autofluorescent in microsphere protease counterscreen; fluorescence intensity (test concentration not listed); compound autofluorescence counterscreen, microsphere flow cytometry; active compounds read high; 360,000 compounds, 3.1% hits; in the data active = fluorescence intensity above about 16000; inconclusive = no clear call, values can overlap the other calls
BoNT-F LC inh = BoNT/F light chain protease inhibitors, primary screen, biochemical, flow cytometry, MLPCN library; 360,000 compounds, 0.22% hits; Botulinum neurotoxin type F light chain protease (Clostridium botulinum); AID 588497, 2011; inhibition, % at 10 µM; Multiplex microsphere protease cleavage assay; in the data active = inhibition above about 35%, passing the limit was not always enough; inconclusive = no clear call, values can overlap the other calls; also: plate controls were buffer without enzyme for full effect and enzyme alone for no effect
Anthrax LF prot = Bacillus anthracis LF protease inhibitors, primary screen, biochemical, multiplex microsphere, MLPCN library | Lethal factor (Bacillus anthracis), P15917 | multiplex microsphere protease cleavage assay | inhibition, % at 10 µM | 360,000 compounds, 0.12% hits; in the data active = inhibition above about 30%; inconclusive = no clear call, values can overlap the other calls; also: plate controls were buffer without enzyme for full effect and enzyme alone for no effect
Target sequence (P15917 whole entry, looked up): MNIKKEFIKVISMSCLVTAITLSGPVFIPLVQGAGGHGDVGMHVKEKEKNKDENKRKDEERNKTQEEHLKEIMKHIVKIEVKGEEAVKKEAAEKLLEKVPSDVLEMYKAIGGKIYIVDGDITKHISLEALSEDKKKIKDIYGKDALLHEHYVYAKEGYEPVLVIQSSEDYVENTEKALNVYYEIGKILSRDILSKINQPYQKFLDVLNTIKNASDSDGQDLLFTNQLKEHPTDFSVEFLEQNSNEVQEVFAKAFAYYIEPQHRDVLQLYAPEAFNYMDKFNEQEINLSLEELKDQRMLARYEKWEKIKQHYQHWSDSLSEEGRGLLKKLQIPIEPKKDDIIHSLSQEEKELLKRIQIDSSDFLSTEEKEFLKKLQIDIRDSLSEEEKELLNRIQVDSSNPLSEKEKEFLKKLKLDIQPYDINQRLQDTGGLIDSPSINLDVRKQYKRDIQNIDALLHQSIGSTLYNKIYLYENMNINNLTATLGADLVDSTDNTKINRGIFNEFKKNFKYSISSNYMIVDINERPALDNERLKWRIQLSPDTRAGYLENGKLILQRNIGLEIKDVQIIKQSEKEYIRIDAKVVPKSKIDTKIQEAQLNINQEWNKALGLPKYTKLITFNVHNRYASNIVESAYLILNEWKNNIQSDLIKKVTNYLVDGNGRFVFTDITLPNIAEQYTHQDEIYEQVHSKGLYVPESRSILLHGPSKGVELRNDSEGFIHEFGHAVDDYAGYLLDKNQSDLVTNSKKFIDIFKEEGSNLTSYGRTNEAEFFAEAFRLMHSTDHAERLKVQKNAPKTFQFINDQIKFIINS
BoNT A protease = BoNT/A light chain protease inhibitors, primary screen, biochemical, flow cytometry, MLPCN library | Botulinum neurotoxin type A light chain protease (Clostridium botulinum A str. ATCC 3502) | multiplex microsphere protease substrate cleavage | inhibition, % at 10 µM | 360,000 compounds, 0.17% hits | AID 588499, 2011; in the data active = inhibition above about 30%; inconclusive = no clear call, values can overlap the other calls; also: plate controls were buffer without enzyme for full effect and enzyme alone for no effect
BoNTA LC inh 1 = BoNT/A light chain protease inhibitors, confirmation, biochemical, flow cytometry, cherry pick 1; inhibition, % at 10 µM; multiplex microsphere protease assay; 720 compounds, 3% hits; shares compounds with BoNT-F LC inh; in the data active = inhibition above about 32%
BoNTF LC inh 1 = BoNT/F light chain protease inhibitors, confirmation, biochemical, flow cytometry, cherry pick 1. 720 tested, under 10 active. shares compounds with BoNT-F LC inh. multiplex microsphere protease cleavage assay. inhibition, % at 10 µM
LF protease CP1 = Bacillus anthracis LF protease inhibitors, confirmation, biochemical, multiplex microsphere, cherry pick 1; shares compounds with BoNT-F LC inh; AID 602142, 2011; 720 tested, under 10 active; inhibition, % at 10 µM; multiplex microsphere protease cleavage assay
* hit, by the source's call; ? = inconclusive; . = no result shown. Rows were chosen to be rich in hits. Some 3.5% of all compounds tested hit in one or more screens of this group. Unless noted, no rule for the calls is given here.

SMILES	Autofluor counter	BoNT-F LC inh	Anthrax LF prot	BoNT A protease	BoNTA LC inh 1	BoNTF LC inh 1	LF protease CP1
NS(=O)(=O)c1cccc(NC(=O)CC(NC(=O)c2ccccc2Cl)c2ccccc2)c1 (stereo not drawn)	3427	34.7*	9.0	-1.5	0.6	-4.2	-0.8
CCN(CC)C(=O)C(Sc1ccccc1)c1ccccc1 (stereo not drawn)	?	57.2*	?	18.9	-1.2	-3.7	-2.7
Cc1ccc(CSC2=Nc3ccccc3C3=NC(=O)CN23)cc1	4461	35.5*	-8.2	4.5	-0.2	-2.5	1.9
N#Cc1ccc(S(=O)(=O)NC2CCCCNC2=O)cc1 (stereo not drawn)	3770	42.0*	-0.3	-1.3	1.0	-8.5	0.2
O=c1c(/C=C(\O)c2ccc(F)cc2)nc2ccccc2n1-c1ccccc1	14800	193.7*	32.1*	46.2*	19.7	6.8	7.9
Cc1ccc(NC(=O)CCc2ccc(C)o2)c(Br)c1	3907	90.9*	-12.4	3.4	-0.1	-2.2	-2.8
COC(=O)c1c(NC(=O)c2cccnc2)sc(C)c1C	4650	-5.8	-0.6	-0.4	.	.	.
c1ccc(C[C@H]2CN=C(Nc3ccccc3)N2CC2CCCC2)cc1	4445	-1.0	-7.2	-1.1	.	.	.
CC(C)NCC(O)COc1cccc2ccccc12 (stereo not drawn)	.	.	.	-0.5	.	.	.
COc1cc(/C=C/C(=O)O)ccc1O	5977	-18.8	-0.8	-1.1	.	.	.
CCOC(=O)N1CCN(c2c(F)cc3[nH]c(=S)[nH]c3c2Br)CC1	9342	5.2	-0.6	0.7	.	.	.
COc1ccc(CNC(=O)C2CCN(C(=O)c3ccc(-c4ccccc4)cc3)CC2)cc1	3412	-20.9	31.9*	-1.1	0.5	-5.1	0.4
Cc1ccc2nc(-c3ccc(C#N)cc3)c(Cc3cccc(Cl)c3)n2c1	6956	7.0	-7.4	0.8	.	.	.
OC(CNC1Cc2ccccc2C1)c1ccccc1 (stereo not drawn)	2820	35.7*	-4.8	3.8	-0.8	-3.0	0.1
CC(=O)N1CCN(C(=O)c2cc3ccccc3o2)CC1	4079	-13.3	8.1	-4.7	.	.	.
CNC(=O)c1c(NC(=O)c2ccc(N3C(=O)CCC3=O)cc2)sc2c1CCC(C)C2 (stereo not drawn)	7110	-18.6	-5.6	-6.2	.	.	.
OC(CNCc1ccccc1F)COc1cccc2ccccc12 (stereo not drawn)	3445	35.4*	5.8	2.3	0.6	-8.4	0.2
Cc1ccc(C(=O)COC(=O)COc2ccccc2C)cc1	6252	5.8	0.4	-1.9	.	.	.
O=[N+]([O-])c1cccc(-c2cn3nc(-c4ccccc4)c(-c4ccccc4)nc3n2)c1	4123	47.6*	33.3*	67.4*	39.6*	10.5	24.4
Cc1cc(C)n2nc(C(=O)Nc3c(C)nn(Cc4ccc(F)cc4)c3C)cc2n1	4003	4.3	-2.8	-0.9	-1.7	1.6	0.8
COc1cc(-c2nc(-c3cccc(C)c3)no2)cc(OC)c1OC	5619	43.3*	2.6	?	0.2	-5.2	-4.2
Cc1ccc(OC(C)C(=O)O)cc1C (stereo not drawn)	4507	20.9	5.3	0.4	.	.	.
CC(C)C[C@H]1CN([C@@H](CC(C)C)CN2CCCC2CN2C(=S)NC[C@@H]2Cc2ccccc2)C(=S)N1CC1CCCCC1 (stereo partly drawn)	6274	-1.2	-6.5	-0.5	.	.	.
COC(=O)C(Cc1ccc(O)cc1)NC(=O)NC12CC3CC(CC(C3)C1)C2 (stereo not drawn)	4077	-1.1	2.0	-3.0	.	.	.
COc1cccc(N2CC(O)Cn3c2nc2c3c(=O)[nH]c(=O)n2C)c1 (stereo not drawn)	3007	40.8*	3.8	6.6	1.0	-1.6	-0.3
SMILES	Autofluor counter	BoNT-F LC inh	Anthrax LF prot	BoNT A protease	BoNTA LC inh 1	BoNTF LC inh 1	LF protease CP1
Fc1ccc(-c2ncc3ccccn23)cc1	4490	-0.9	14.7	35.6*	1.6	0.1	-0.5
O=C(Nc1cnn(Cc2ccc(F)cc2)c1)c1cc2nc(-c3ccco3)cc(C(F)(F)F)n2n1	3265	3.7	-3.3	0.2	1.3	4.0	-3.6
Cc1cc(-c2nnc(SCC(=O)Nc3ccccc3)n2C)no1	4305	?	31.8*	?	0.6	0.5	7.5
CC(=O)Nc1ccc(Nc2c3c4c(cccc4n(C)c2=O)C(=O)c2ccccc2-3)cc1	1891	-13.1	-5.2	-0.3	.	.	.
Cn1c(=O)c(/C=C/c2ccc(F)cc2)nc2ccccc21	4159	1.6	16.3	32.6*	23.7	2.5	9.2
O=C(CSc1nc2ccc(Nc3nc(N4CCOCC4)nc(N4CCOCC4)n3)cc2s1)Nc1ccccc1F	5649	-3.0	-1.7	-0.6	.	.	.
CCOc1c(Br)cc(C(N)=O)cc1OCc1ccccc1	2607	36.1*	-1.1	3.0	-1.6	0.1	-0.2
COc1ccc(NC(=O)c2sc3nc(Cc4ccccc4)cc(C(F)(F)F)c3c2N)cc1OC	2000	-6.8	2.1	1.5	.	.	.
O=C(c1ccc(S(=O)(=O)N2CCCC2)cc1)N(c1ccc(F)cc1)C1C=CS(=O)(=O)C1 (stereo not drawn)	5381	0.3	-0.5	0.9	.	.	.
COc1cc(SC)ccc1C(=O)NCCN1CCOCC1	4147	?	37.1*	3.7	-1.0	-1.7	-4.3
Cc1nn(Cc2ccccc2)c(C)c1NC(=O)c1cc2nc(-c3ccco3)cc(C(F)(F)F)n2n1	.	.	.	.	-1.1	0.6	3.8
CC(C)(C)C(=O)c1sc2nc(-c3cccs3)cc(C(F)(F)F)c2c1N	7776	21.8	34.0*	33.9*	24.2	11.5	9.4
COc1ccc(OC)c(CN2CCN(C(=O)CCNC(=O)c3ccc(Br)cc3)CC2)c1	?	1.1	-2.4	33.7*	0.2	1.9	0.5
CCN(CC)C(=O)c1sc2nc(-c3cccs3)cc(-c3ccc(Cl)cc3)c2c1N	4742	13.8	39.0*	53.4*	16.3	1.4	12.2
COc1cccc(-c2ncc3ccccn23)c1	3261	-3.6	11.0	5.4	1.8	-1.5	-0.8
N#Cc1cccc(C(c2nnnn2C2CCCC2)N2CCCCCC2)c1 (stereo not drawn)	3317	32.2	-3.4	0.4	1.9	2.0	3.1
CCOC(=O)c1ccccc1NC(=O)COC(=O)c1ccc(C)c(S(=O)(=O)N2CCOCC2)c1	?	10.1	?	1.3	.	.	.
COc1ccc(NC(=O)CSc2nc(N)c3cc4c(nc3n2)CC(C)(C)OC4)cc1	4147	47.3*	11.4	4.2	-0.1	3.1	1.7
CCc1ccccc1OCC(=O)NCC1COc2ccccc2O1 (stereo not drawn)	3992	1.9	-8.7	-0.3	.	.	.
